Reference: PubChem BioAssay AID1209 (Sanford-Burnham Center for Chemical Genomics, 2008)
The campaign covered roughly 190,000 compounds. About 810 (0.43%) were called active. Cut-off read from the data, not from the text of the source: active = inhibition above about 50%; inactive = the rest. Many of the other results were omitted from the sample, so actives are more common in it than they were.

Biological target: Mannose-6-phosphate isomerase (Homo sapiens) (UniProt P34949)
Assay: inhibitors of human PMI, primary screen, biochemical, fluorescence intensity, coupled assay (AID 1209);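 note: plate controls were DMSO vehicle for no effect and wells lacking substrate for full effect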
Conditions: purified PMI enzyme, at 20 µM, stronger effect = higher value

Chain of Mannose-6-phosphate isomerase (Homo sapiens) (P34949 whole entry, looked up): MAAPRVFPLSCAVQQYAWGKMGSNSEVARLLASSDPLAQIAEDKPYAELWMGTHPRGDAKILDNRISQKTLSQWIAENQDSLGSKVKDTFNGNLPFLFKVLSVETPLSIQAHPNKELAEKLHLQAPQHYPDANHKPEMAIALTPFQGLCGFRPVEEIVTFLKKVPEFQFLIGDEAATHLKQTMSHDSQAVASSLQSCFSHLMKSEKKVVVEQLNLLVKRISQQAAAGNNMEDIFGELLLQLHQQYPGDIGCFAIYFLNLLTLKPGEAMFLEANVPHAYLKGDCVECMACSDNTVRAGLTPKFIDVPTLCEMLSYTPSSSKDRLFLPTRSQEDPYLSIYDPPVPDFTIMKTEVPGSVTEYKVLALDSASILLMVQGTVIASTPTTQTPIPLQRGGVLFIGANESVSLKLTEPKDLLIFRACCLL

inhibition, active:
O=C(O)/C=C/C(=O)Nc1ccccc1C(=O)OCC(=O)c1ccc2c(c1)OCCO2 108%
Nc1ccc(N2CCCCC2)cc1N1CCCCC1 61.7%
CCN=c1scc(C)n1/N=C/c1ccc(O)c(O)c1O 82.5%
O=C(/C=C/c1ccccc1)Nc1cccc(S(=O)(=O)Nc2ccccc2F)c1 66.1%
CCOc1c(O)ccc(/C=C2\SC(=S)NC2=O)c1[N+](=O)[O-] 55.7%
Cc1cc2n(n1)SC(Nc1cccc3ccccc13)N2 (centres undefined) 56.1%
O=C(O)CC1S/C(=N/N=C/c2ccc(-c3ccccc3[N+](=O)[O-])o2)NC1=O (centres undefined) 68.4%
Cc1cc(C(=O)c2cnc(/N=C/N(C)C)s2)c(F)cc1Cl 93.5%
Cc1cc2n(n1)SC(Nc1ccc(F)cc1)N2 (centres undefined) 64.5%
CCC(=O)NC(=S)Nc1ccc(NC(=O)COc2ccc(Cl)c(C)c2)cc1 62.3%
Cc1cc(C(=O)N/N=C/c2cccc([N+](=O)[O-])c2O)n[nH]1 52.3%
O=C(Nc1nc(-c2ccncc2)cs1)C1COc2ccccc2O1 (centres undefined) 61.7%
CCc1cc(N2CCOCC2)cc2c1[nH]c1ccccc12 55.4%
CC(=O)c1ccc2c3c(cccc13)C(=O)N(c1c(C)nn(C)c1C)C2=O 74.2%
O=C(CSc1nc2ccc(S(=O)(=O)N3CCOCC3)cc2[nH]1)N1CCOCC1 66%
O=C(COC(=O)C(Cc1ccccc1)NC(=O)c1ccc(Cl)cc1)c1ccc(Cl)cc1 (centres undefined) 111%
Cc1ccccc1N=Cc1cccc(O)c1O 74.1%
[O-][N+]1=c2ccc(Nc3ccccc3)cc2=NC12CCCCC2 79.7%
Cn1cc2ccc(N)cc2n1 72.9%
COC(=O)[C@@]1(Cc2ccc(F)cc2)[C@H]2c3cc(C(=O)N4CCCC4)n(CCc4ccc(O)c(O)c4)c3C[C@H]2CN1C(=O)c1ccccc1 50.8%
O=[N+]([O-])c1c(NCCCO)cc(Sc2ccc(Cl)cc2)c2nonc12 50.2%

inhibition, inactive:
CC(C)OCCCNC(=S)Nc1ccc2nc3n(c(=O)c2c1)CCCCC3 -2.7%
Cc1cc(Oc2ccccc2)nc(SCC(N)=O)n1 -2%
Cc1ccc(C(=O)NCc2ccccc2)c(F)c1F 5.5%
Cc1c(Br)c(C(=O)NCc2cc3cc(Cl)ccc3[nH]2)nn1C 5.7%
CC(C)OC(=O)c1cccc(C(=O)O)n1 21.8%
O=C(Nc1nccs1)NC1CCCCC1 -3%
Cc1cc2cc(C)c3nnc(SCC(=O)N4CCCc5ccccc54)n3c2cc1C 12.3%
O=C(CCCN1C(=O)/C(=C/c2ccccc2)SC1=S)Nc1cccc(O)c1 13%
NC(=O)c1nn(CC(=O)Nc2ccc3c(c2)OCO3)cc1[N+](=O)[O-] 0%
FC(F)Oc1ccc(NC(=S)NN2CCOCC2)cc1 -3.1%
CC(C)CCOc1ccc(C(=O)NCCC(=O)N2CCOCC2)cc1 8.3%
COc1cc(O)c(C(C)=O)cc1OC -15.9%
CSc1nccc(Oc2cccc(C#N)c2)n1 -4.1%
CCOC(=O)c1c(NC(=O)CN(C)C)sc(C(=O)N(CC)CC)c1C 8.3%
COc1ccc(C)cc1NC(=O)CSc1nnc(-c2ccco2)n1N 10.6%
Cc1ccc(Nc2nc(=O)c3cccnc3s2)cc1 1.7%
Cc1ccc(O)c(C=Nc2cc(C)ccc2O)c1 23.1%
COc1cc(OC)cc(C(=O)N[C@H](C(=O)Nc2nnc(C3CC3)s2)C(C)C)c1 11.7%
Cc1ccc(OC(=O)c2cccc(C(=O)Oc3ccc(C)cc3)n2)cc1 11.1%
N#Cc1cc(-c2ccccc2)c[nH]c1=O 6.1%
CCN(CCNC(=O)C1CCN(S(=O)(=O)c2cccc3cccnc23)CC1)c1ccccc1 8.4%
Clc1ccccc1Sc1cnc2ccccc2n1 0.9%
O=C(Nn1cnnc1)c1ccc(Br)s1 -17.3%
O=C(C1CCN(Cc2ccccc2)CC1)N1CCCC1 -5.2%
COC(=O)Cn1c(=O)n(CCc2ccccc2)c(=O)c2c3c(sc21)CCCC3 23%
Clc1ccc(C2=CC(c3ccco3)n3ncnc3N2)cc1 (centres undefined) -12.4%
Cc1c(Br)cc(C(=O)OC2CCN(C)CC2)c(C)c1C -1.2%
CCCCn1c(-c2ccco2)n[nH]c1=S 5.8%
CCN(CC)c1ccc(C=Nc2ccccc2C)c(O)c1 27.1%
CCc1ccccc1N1CSC2=C(C#N)C(c3cc(OC)c(OC)cc3OC)CC(=O)N2C1 (centres undefined) 46%
COc1cccc(CNC(=O)C(c2ccc(Cl)cc2)C(C)C)c1 (centres undefined) 10.2%
CCOc1ccc(NC(=S)Nc2ccc(OCC)cc2)cc1 7.6%
Cc1ccc(/C=N/NC(=O)CN2CCN(S(=O)(=O)c3ccc(Br)cc3)CC2)s1 4.9%
COc1ccc(OC)c(S(=O)(=O)Nc2cccc(C(C)=O)c2)c1 4.2%
CC1(C)N=C(SCC(=O)Nc2ccc(Cl)cc2Cl)C(c2ccccc2)=N1 8.5%
O=C(O)CS(=O)(=O)CC(=O)NCc1cccc(C(F)(F)F)c1 -2.8%
COc1ccc(CCNC(=O)CN2CCN(c3cccc(C(F)(F)F)c3)CC2)cc1 3.1%
CCSc1nnc(NC(=O)CC)s1 0%
O=C1CCc2cc(S(=O)(=O)N3CCN(c4ccccc4F)CC3)ccc2N1 6%
Cc1sc2ccc3sccc3c2[n+]1C -21.2%
O=C(O[C@@H]1OC2COC(=O)c3cc(O)c(O)c(O)c3-c3c(cc(O)c(O)c3O)C(=O)O[C@@H]([C@H]1O)[C@@H]2O)c1cc(O)c(O)c(O)c1 49.1%
Cc1ccc(O)c(/C=N/NC(=O)c2[nH]ncc2Br)c1 -11.3%
CNCc1ccccc1Sc1cc(O)ccc1O 19.1%
OCC(CO)(CO)N=Cc1c(O)ccc2ccccc12 37.3%
O=C(c1ccc(Cl)cc1)c1ccc(CN2C(=O)c3ccccc3C2=O)o1 6.4%
O=[N+]([O-])c1cc2c(c(CSc3nnnn3-c3ccc(O)cc3)c1)OCOC2 26.2%
N#CC1=C(N)Oc2n[nH]c(-c3cccs3)c2C1C1C=CCCC1 (centres undefined) 2.1%
Cc1c(Nc2nc(-c3ccc(Cl)cc3)cs2)c(=O)n(-c2ccccc2)n1C 20.6%
O=C(N/N=C/c1ccc(N2CCOCC2)o1)c1cccc(C(F)(F)F)c1 -5.7%
CC(C(=O)Nc1ncccn1)(c1ccccc1)c1ccccc1 0.1%
Nc1cnn(Cc2ccccc2F)c1 18.2%
Cc1ccc(CNC(=O)CCNC(=O)c2ccco2)cc1 -8.4%
O=C(Cc1csc(N2CCOCC2)n1)N/N=C/c1cccc(O)c1 3.3%
CCOC(=O)c1cccc(C(=O)OCC)n1 7.8%
Cc1cccc(-n2c(Cc3ccccc3)nnc2SCC(=O)N2CCOCC2)c1 -6.7%
Cc1ccc(OC(=O)C(F)(F)F)c2c1NCCC2 16.6%
CN(C)C(=O)c1nc2ccccc2s1 4.6%
CC(C)c1ccc(CN2CC(C(=O)O)CC2=O)cc1 (centres undefined) -7%
NS(=O)(=O)c1ccc(CCNC(=O)CSc2ccc3ccccc3c2)cc1 -13.1%
CC[N+](C)(CC)CC(O)COCC1COc2ccccc2O1 (centres undefined) 19.8%
CNC(=S)N1CCc2cc(OC)c(OC)cc2C1COc1ccc(F)cc1 (centres undefined) 10.3%
C=C(C)CNC(=S)Nc1cccc2cnccc12 14.2%
COc1ccc(OCCCNCCc2ccccc2)cc1 -2.5%
CC(C)(C)c1cc(CCC(=O)NN)cc(C(C)(C)C)c1O -6.6%
Cc1cccc(NC(=S)N(CCCN2CCOCC2)Cc2ccccn2)c1 -1.4%
Fc1ccc(C2CCCN2Cc2nc(Cc3ccccc3)no2)cc1 (centres undefined) -7%
O=C(CNC(=O)c1ccc(S(=O)(=O)N2CCCC2)cc1)N/N=C/c1ccc(Cl)cc1Cl 9.4%
CCOc1ccc(NC(=S)Nc2ccc3nsnc3c2)cc1 46.4%
c1ccc2c(c1)[nH]c1c(N3CCOCC3)ncnc12 7.2%
Cc1cc(NC(=O)C23CC4CC(C2)CC(n2cnc([N+](=O)[O-])n2)(C4)C3)no1 2.7%
COc1ccccc1NS(=O)(=O)c1cc(NC(=O)C2CC2)ccc1N1CCOCC1 15%
O=C(CSc1nc2[nH]ncc2c(=O)n1-c1ccccc1)NCc1cccs1 -10.6%
Cc1ccc2c(c1)sc[n+]2Cc1ccccc1 -11.9%
Cc1ccccc1C(=O)Nc1sc(C)c(C)c1C(=O)c1ccccc1 13.9%
CCOc1ccc(CCNC(=O)CSc2nn(-c3ccc(C)c(Cl)c3)c(=S)s2)cc1OCC 8.9%
COc1ccc(C(=O)C2CCCN(C(=O)c3ccccc3C(C)=O)C2)cc1F (centres undefined) -0.2%
O=C(/C=C/c1ccc([N+](=O)[O-])cc1)N(c1ccccn1)C1CCCCC1 -38.1%
O=C(Cn1cc(C(F)(F)F)ccc1=O)N/N=C/c1ccc(F)cc1 -3.8%
